Bioassay records: PubChem, National Center for Advancing Translational Sciences (NCATS)
Caspase-1 inhib = blocks human caspase-1 allosterically or competitively; Caspase-1 enzyme, Ac-WEHD-AFC fluorogenic rate; 75,000 tested, 0.03% active; AID 900; Potency, µM (titrated, usually from 57.5 µM), actives largely listed as inhibitors
TSHR agonist = activates the human thyroid stimulating hormone receptor; HEK293-CNG-TSHR cells (CNG channel as cAMP sensor), membrane potential dye, cAMP; P16473; AID 926; 73,000 tested, 0.48% active; Potency, µM (titrated, usually from 57.1 µM), hits mostly activators; active = well fitted activation curve with a large enough effect in the main read-out, with a control signal flat, not every such curve was filed as active; inconclusive = small, poorly fitted or top-dose-only effect, or a change in a side signal; inactive = no such curve, though single readings can be large or run the other way; reference of the percent scale not stated here;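 also: the control signal comes from parental cells without the receptor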
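HEK 293 cells stably expressing TSHR and a cAMP-gated CNG channel; parental CNG-only cells as counterscreen. Cells preloaded 60 min with membrane potential dye plus 100 uM RO 20-1724, then compound 30 min; fluorescence read at 590 nm.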
HEK293 cAMP ctrl = parental HEK293 cAMP activation (counter-screen) | parental HEK293 CNG cAMP sensor, membrane potential fluorescence | 73,000 tested, 2.5% active | Potency, µM (highest dose often 57.1 µM), actives largely listed as activators; also: nearly all actives have a fitted effect of over 55% in size
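Parental HEK 293 cells stably expressing a cAMP-gated CNG channel were loaded with membrane potential dye containing 100 uM RO 20-1724 for 60 min. Compound added for 30 min; depolarization read as fluorescence intensity at 590 nm.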
USP2a inh = inhibitors of human ubiquitin-specific protease USP2a. USP2a enzymatic assay, qHTS inhibition. Potency, µM (titrated, usually from 38.3 µM), hits mostly inhibitors. O75604. AID 927. 60,000 tested, 0.1% active; also: nearly all actives have a fitted effect of over 60% in size
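USP2 core (20nM final) preincubated 30 min RT with compound, then Ub-PLA2 20nM and NBD C6-HPC 20uM final added; buffer 20mM Tris-HCl pH 8.0, 2mM CaCl2. Fluorescence Ex 460/Em 535 read at 0 and 2.5 h; normalized to NEM.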
CRE-bla Fsk = CRE-bla signaling modulation under forskolin stimulation | CHO CRE-bla reporter (cAMP response element driving beta-lactamase), forskolin EC10, beta-lactamase ratio | Potency, µM (top dose mostly 38.2 µM), usual class: activators | 71,000 tested, 2.5% active | AID 662; active = well fitted activation curve with a large enough effect in the signal ratio, with a control signal flat, not every such curve was filed as active; inconclusive = small, poorly fitted or top-dose-only effect, or effect the other way, or a change in a side signal; the % refers to the signal ratio
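Forskolin analogue NKH 477 at EC10 stimulated CRE-driven beta-lactamase in CHO cells alongside compound dilution series. Beta-lactamase was measured with CCF4, excitation 405 nm, emission ratio 460/530 nm.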
Casp7 inh = allosteric or competitive inhibitors of human caspase-7; P55210; recombinant caspase-7, Ac-DEVD-AFC fluorescence rate; Potency, µM (series often up to 57.5 µM), hits mostly inhibitors; 75,000 tested, 0.02% active; active = well fitted inhibition curve with a large enough effect in the main read-out, with a control signal flat, not every such curve was filed as active; inconclusive = small, poorly fitted or top-dose-only effect, or a change in a side signal
Hits are given with their value; n = inactive; u = inconclusive; x = not tested or not shown; ! = not confirmed by another sample; [ ] = dose if it differs, or a comment. Sampled rows, rich in hits. Any-hit rate of the full collection: about 5%. Unless noted, calls follow the shape of the dose curve; as a rule, active = well fitted curve in the direction sought with a large enough effect; inconclusive = small, poorly fitted or top-dose-only effect, or another doubt; inactive = no such curve, though single readings can be large; an effect the other way counts as inactive or inconclusive.

SMILES | Caspase-1 inhib | TSHR agonist | HEK293 cAMP ctrl | USP2a inh | CRE-bla Fsk | Casp7 inh
Cc1ccc(-c2nc3ccccc3c(=O)n2-n2cccc2)cc1 | n | x | n | n | n | n
N[C@]1(C(=O)O)CC[C@@H](C(=O)O)C1 | x | x | n | x | n | x
CC(C)NC[C@H](O)c1ccc(N)c(C#N)c1 | n | u | 0.005µM | x | u | n
CSCC[C@@H](N)P(C)(=O)O | n[11.5 µM] | n[11.4 µM] | n[11.4 µM] | x | n[7.6 µM] | n[11.5 µM]
CC(=NCc1cccnc1)c1c(O)n(Cc2ccccc2)c(=O)[nH]c1=O | n | n | n | n | u | n
NC(=O)CI | n | n | n | 25.1µM | n | n
C/C=C1\C[C@H](C)[C@](O)(CO)C(=O)OCC2=CCN3CC[C@@H](OC1=O)[C@@H]23 | x | n | n | x | u | x
CC(=O)C1=C(O)[C@@H]2[C@@H]3c4c[nH]c5cccc(c45)C[C@@H]3C(C)(C)N2C1=O | n | n | n | x | 1.26µM | n
c1ccc(C(OCCN2CCNCC2)c2ccccc2)cc1 | n | n | n | n | n | n
O=C(Oc1ccccc1)N1CCC2(CCCN(Cc3ccccc3)C2)CC1 | n | u | u | n | n | n
O=C(Oc1ccc2ccc(OC(=O)N3CCOCC3)cc2c1)N1CCOCC1 | n | u | u | n | n | n
CCNC(=O)[C@@H]1O[C@@H](n2cnc3c(N)ncnc32)[C@@H](O)[C@H]1O | n | u | 0.159µM | n | n | n
COc1cc2c3cc1Oc1c(O)c(OC)cc4c1[C@@H](Cc1ccc(cc1)Oc1cc(ccc1O)C[C@H]3N(C)CC2)N(C)CC4 | n[11.5 µM] | n[11.4 µM] | n[11.4 µM] | x | n[7.6 µM] | n[11.5 µM]
CCN[C@]1(c2cccs2)CCCCC1=O | n | 5.01µM | n | n | n | n
O=C(Oc1ccccc1)N1CCC[C@@]2(CCN(Cc3cc(C(F)(F)F)cc(C(F)(F)F)c3)C2)C1 | n | u | 15.8µM | n | u | n
O=C1CN=C(c2cccs2)c2c(sc3c2CCCC3)N1 | n | u | u | 6.31µM | n | n
O=C(O)[C@H]1CCN1 | n | n | n | n | n | n
c1coc(CNc2ncnc3nc[nH]c23)c1 | n | u | 5.01µM! | n | n | n
C[C@H](N[C@@H](C)CCc1ccccc1)[C@H](O)c1ccc(O)cc1 | n | u | u | n | n | n
COc1ccc(C(=O)c2c(C)n(CCN3CCOCC3)c3cc(I)ccc23)cc1 | n | u | 6.31µM | x | u | n
Clc1ccc(CO[C@@H](Cn2ccnc2)c2ccc(Cl)cc2Cl)cc1 | n | u | 15.8µM | n | n | n
CN(C(=O)Cc1ccccc1)[C@H](CN1CCCC1)c1ccccc1 | n | u | 31.6µM | x | n | n
CCN(CC)c1ncnc2c1ncn2[C@@H]1O[C@@H](COP(=O)(O)OP(=O)(O)C(Br)(Br)P(=O)(O)O)[C@H](O)[C@@H]1O | n | n | n | n | n | n
O=C1OCCN1P(=O)(c1ccccc1)c1ccccc1 | n | n | n | n | n | n
CN(C(=O)Cc1ccc(Cl)c(Cl)c1)[C@H](CN1CCCC1)c1ccccc1 | n | u | 31.6µM | x | u | n
SMILES | Caspase-1 inhib | TSHR agonist | HEK293 cAMP ctrl | USP2a inh | CRE-bla Fsk | Casp7 inh
CCC(=NC(C)c1ccccc1)c1c(O)n(C)c(=O)n(C)c1=O (configuration not stated) | n | u | u | n | u | n
O=P(c1ccccc1)(c1ccccc1)N1CC2(CC2)CC(O)(c2ccccc2)C1 (configuration not stated) | n | u | 0.794µM | x | n | n
O=C1C=Cc2ccccc2C1=O | n | n | n | x | x | n
NC(=O)CN1C[C@@H](O)CC1=O | n | n | n | n | n | n
CC(=O)c1c(O)n(C)c(=S)n(-c2ccccc2)c1=O | n | u | 1µM | n | n | n
CCc1c(C(=O)OC)ncc2[nH]c3cc(OC)c(OC)cc3c12 | u | x | n | n | 2.51µM | n
CC[C@]1(OC(=O)CN)C(=O)OCc2c1cc1n(c2=O)Cc2cc3ccccc3nc2-1 | n[11.5 µM] | n[11.4 µM] | n[11.4 µM] | x | 0.1µM | n[11.5 µM]
N#Cc1ccc(CN2CCCC3(CCN(C(=O)Oc4ccccc4)CC3)C2)cc1 | n | u | 15.8µM | n | n | n
Oc1c(Cl)c(Cl)c(Cl)c(Cl)c1Cl | n | u | 31.6µM | n | u | n
CN1CCN(C(=O)COc2ccc3ccccc3c2Br)CC1 | u | n | n | n | 2.51µM | u
O=C(O)CN1CCN(CC(=O)O)CC(=O)[O][Hg][O]C(=O)C1 | n[11.5 µM] | n[11.4 µM] | n[11.4 µM] | x | n[7.6 µM] | n[11.5 µM]
CC(=O)[C@@H]1CC[C@H]2[C@H]3CC[C@H]4C[C@@H](O)CC[C@]4(C)[C@@H]3CC[C@]12C | n | n | n | n | n | n
CN1[C@@H]2CC[C@H]1CC(OC(c1ccc(F)cc1)c1ccc(F)cc1)C2 (some centres not stated) | n | u | 31.6µM | x | u | n
CN(N=O)c1ccc(O)c(O)c1 | n | n | n | 12.6µM | n | n
COC(=O)c1c(C)oc2ccc(OC(=O)N3CCOCC3)cc12 | n | 25.1µM | n | n | n | n
O=C1C=CC(=O)c2c(O)cccc21 | 20µM | x | x | 12.6µM | x | u
CNC[C@H](O)c1ccc(O)cc1 | n | n | n | n | n | n
C(=C/c1ccccc1)/CN1CCN(CCOC(c2ccccc2)c2ccccc2)CC1 | n | 31.6µM | n | x | u | n
C#CCN[C@@H](C)Cc1ccccc1 | n | x | n | n | n | n
CC(C)c1ccc(C(O)(C(=O)O)c2ccc(C(C)C)cc2)cc1 | n[11.5 µM] | n[11.4 µM] | n[11.4 µM] | x | n[7.6 µM] | n[11.5 µM]
COc1cc2c(c(OC)c1OC)-c1ccc(OC)c(=O)cc1[C@H](NC(C)=O)CC2 | n | n | n | n | 2.51µM | n
CN(C)[C@@H]1C(=O)C(C(N)=O)=C(O)[C@]2(O)C(=O)C3=C(O)c4c(O)cccc4[C@](C)(O)[C@H]3C[C@@H]12 | n[11.5 µM] | n[11.4 µM] | n[11.4 µM] | x | n[7.6 µM] | n[11.5 µM]
Oc1ccc2c3c1O[C@@H]1c4[nH]c5c(c4C[C@@]4(O)[C@@H](C2)N(CC2CC2)CC[C@]314)C[C@]1(O)[C@@H]2Cc3ccc(O)c4c3[C@@]1(CCN2CC1CC1)[C@H]5O4 | n | u | u | u | n | n
CCC(=NCc1cccnc1)c1c(O)n(Cc2ccccc2)c(=O)[nH]c1=O | n | n | n | n | 1.58µM | n
C[C@]12CC[C@H](O)C[C@@H]1CC[C@H]1[C@H]2CC[C@]2(C)[C@H](C(=O)CO)CC[C@@H]12 | n | u | n | n | u | n
Cc1cccc(-c2nc3ccccc3c(=O)n2-n2cccc2)c1 | n | u | 3.98µM | n[7.66 µM] | u | n
CCn1nc(-c2cccs2)nc2c(=O)n(C)c(=O)nc1-2 | 0.794µM | u | 3.16µM | n | u | u
CN1[C@@H]2CC[C@H]1CC(O[C@@H](c1ccccc1)c1ccccc1N)C2 (some centres not stated) | n | n | n | n | n | n
